Source: PubChem
Only some compounds are listed: those with a hit (about 5.9% of all), similar ones and a draw of the others.
GLP1R ag: qHTS of GLP-1 Receptor Agonists | Glucagon-like peptide 1 receptor (Homo sapiens), P43220 | HEK293 GLP-1R CRE-luciferase, luminescence, 4-6 h; cells express a hypersensitive GLP-1R form | Potency, µM (titrated, usually from 45.6 µM), actives largely listed as activators | 0.007% of 380,000 active | AID 624172, 2012
Target sequence (P43220 whole entry, looked up): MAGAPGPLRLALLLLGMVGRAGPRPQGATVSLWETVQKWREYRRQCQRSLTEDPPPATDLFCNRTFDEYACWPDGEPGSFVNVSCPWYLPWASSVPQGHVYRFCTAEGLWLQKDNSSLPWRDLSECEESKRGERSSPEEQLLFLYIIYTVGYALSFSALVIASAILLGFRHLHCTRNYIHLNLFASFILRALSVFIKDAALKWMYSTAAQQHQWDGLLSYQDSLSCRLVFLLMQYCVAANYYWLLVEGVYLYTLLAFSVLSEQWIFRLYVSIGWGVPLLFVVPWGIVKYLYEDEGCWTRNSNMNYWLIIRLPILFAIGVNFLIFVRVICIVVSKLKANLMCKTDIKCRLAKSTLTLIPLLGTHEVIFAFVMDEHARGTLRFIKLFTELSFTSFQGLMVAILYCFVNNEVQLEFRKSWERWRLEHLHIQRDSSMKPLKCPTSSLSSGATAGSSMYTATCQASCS
GLP-1R inv ag: qHTS of GLP-1 Receptor Inverse Agonists (Inhibition Mode); Glucagon-like peptide 1 receptor (Homo sapiens), P43220; HEK293 GLP-1R CRE-luciferase, luminescence, 24 h; GLP-1R form is constitutively active; Potency, µM (highest dose often 38.3 µM), most hits filed as inhibitors; 1.6% of 410,000 active; AID 624417, 2012; further: nearly all actives have a fitted effect of over 55% in size
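qHTS in 1536-well format: reporter HEK293 cells expressing constitutive GLP-1R activity in DMEM + 10% Nu serum, 24 hr with compounds at 37 deg C, luminescence read after 12 min with detection reagent.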
RORgamma inh: qHTS for inhibitors of ROR gamma transcriptional activity; 5.4% of 310,000 active; Drosophila S2 Gal4-RORgamma UAS-luciferase reporter, 20 h; Potency, µM (doses to about 53.6 µM), most hits filed as inhibitors; further: nearly all actives have a fitted effect of over 60% in size
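Luminescence from a UAS-regulated Photinus luciferase reporter in stably transfected Drosophila Schneider cells is measured; decreased signal marks ROR gamma inhibition. Fusion expression is induced by 700 uM copper sulfate for 20 hr.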
HEK293 tox: qHTS of GLP-1 Receptor Inverse Agonists: Cytotox Screen; AID 624418, 2012; Potency, µM (highest dose often 38.3 µM), actives largely listed as inhibitors; 0.13% of 410,000 active; HEK293 cAMP-luciferase reporter cells, luminescence, 24 h;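 further: loss of luciferase light is scored as toxicity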
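Quantitative HTS format, 1536 wells, 200 cells/uL seeded. Compounds: 23 nL, 24 h, 37 °C. Detection: luciferase reagent, luminescence at 12 min RT; decreased signal taken as cytotoxic.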
VP16 counter: VP16 counterscreen qHTS for inhibitors of ROR gamma transcriptional activity | Potency, µM (doses to about 53.6 µM), hits mostly inhibitors | 3.5% of 310,000 active | AID 2546, 2010 | Drosophila S2 Gal4-VP16 UAS-luciferase, luminescence, 20 h;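 further: Gal4-VP16 expression switched on by copper sulfate through the metallothionein promoter; nearly all actives have a fitted effect of over 50% in size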
Large screens that a line does not name were inactive. The call rests on the fitted dose curve; in most records, active means well fitted curve in the direction sought with a large enough effect; inconclusive means small, poorly fitted or top-dose-only effect, or another doubt; inactive means no such curve, though single readings can be large; an effect the other way counts as inactive or inconclusive.

CN(c1ccccc1)S(=O)(=O)c1ccc(NC(=S)NC(=O)c2ccccc2)cc1	GLP-1R inv ag inconclusive, RORgamma inh 17.8µM, VP16 counter inconclusive
Cc1ccccc1C1N(c2nccs2)C(=O)C2CCCN21 (centres undefined)	RORgamma inh inconclusive, VP16 counter inconclusive
COc1ccc(C2CC(c3cccs3)=NN2C(=O)CSC2=NCCS2)cc1 (centres undefined)	GLP-1R inv ag inconclusive
Cc1scc(C(=O)N/N=C/c2ccc(OCC(C)C)cc2)c1C	GLP-1R inv ag 8.9µM, RORgamma inh 11µM, VP16 counter inconclusive
CC(C)(C)Nc1oc(-c2ccccc2)nc1-c1ccccc1F	none (no result: GLP1R ag, GLP-1R inv ag, HEK293 tox)
Cc1cc(NC(=O)c2cc(-c3ccc(C)s3)nc3ccccc23)no1	none
O=C(NCc1ccc(F)cc1)c1cc2n(n1)CCCN(Cc1ccc(F)cc1)C2=O	none (no result: GLP1R ag, RORgamma inh, VP16 counter)
CC(=O)Nc1ccc(NC(=S)NC(=O)c2ccc(-c3ccccc3)cc2)cc1	none (no result: RORgamma inh, VP16 counter)
CCS(=O)(=O)c1cccc(C(=O)N2CCN(c3nc4c(C)ccc(Cl)c4s3)CC2)c1	GLP-1R inv ag inconclusive (no result: GLP1R ag, RORgamma inh, VP16 counter)
CCN(c1ccccc1)S(=O)(=O)c1ccc(OC)c(NC(=O)Cc2ccc(F)cc2)c1	GLP-1R inv ag inconclusive (no result: RORgamma inh, VP16 counter)
CCc1cccc(C)c1NC(=O)c1cc(S(=O)(=O)NCc2ccccc2Cl)ccc1F	GLP-1R inv ag inconclusive (no result: GLP1R ag, RORgamma inh, VP16 counter)
O=C(Cc1ccc(F)cc1)NCc1nc2cccnc2n1Cc1ccc(F)cc1	none (no result: GLP1R ag, RORgamma inh, VP16 counter)
O=C(CSc1nnc(SCc2ccccc2)s1)NNC(=S)Nc1ccccc1	RORgamma inh 14µM, VP16 counter 13µM
O=P(O)(O)C(O)(Cc1cnc2ccccn12)P(=O)(O)O	none (no result: GLP-1R inv ag, RORgamma inh, HEK293 tox, VP16 counter)
O=C(N/N=C/C=C\c1ccccc1[N+](=O)[O-])c1ccccn1	RORgamma inh inconclusive
Cc1cccc(C)c1NC(=S)Nc1ccc(F)cc1	RORgamma inh 10µM, VP16 counter inconclusive
COC(/C(=N/O)c1ccc(Cl)cc1)c1ccccc1 (centres undefined)	GLP-1R inv ag inconclusive, RORgamma inh 5.6µM, VP16 counter 4.5µM
CC(=O)N[C@@H](c1ccccc1)[C@]1(C)C[C@H]1[C@@H](C)C(=O)Nc1ccc2ccccc2c1	RORgamma inh 0.35µM (no result: GLP1R ag, GLP-1R inv ag, HEK293 tox)
CN(Cc1ccco1)c1ncncc1-c1ccccc1C(F)(F)F	none (no result: GLP1R ag, GLP-1R inv ag, HEK293 tox)
O=C(NCc1ccccc1)c1onc(CSc2ccccc2)c1C(=O)NCC1CC1	GLP-1R inv ag 3.5µM, RORgamma inh inconclusive
NC(=S)NNc1cccc(Cl)c1	RORgamma inh 5.62µM, VP16 counter 15.8µM
CCC(=O)N1CCCc2cc(S(=O)(=O)N3CCC(C(=O)Nc4ccc(F)c(F)c4)CC3)ccc21	GLP-1R inv ag 11.2µM (no result: GLP1R ag, RORgamma inh, VP16 counter)
CC(C)=CCC1=C(OCC(=O)O)C(=O)c2ccccc2C1=O	RORgamma inh inconclusive, HEK293 tox inconclusive, VP16 counter 2.2µM
Cc1cc(C)nc(N(C#N)CN2C(=O)c3ccccc3S2(=O)=O)n1	RORgamma inh 13µM, VP16 counter inconclusive
Cc1ccc(C(=O)c2cn(Cc3ccccc3)c3nc(C)ccc3c2=O)cc1	GLP-1R inv ag inconclusive (no result: RORgamma inh, VP16 counter)
Cc1cc(C)c(NC(=O)CSc2ncc3c(n2)-c2cc(Cl)ccc2N(C)S3(=O)=O)c(C)c1	none (no result: GLP1R ag, RORgamma inh, VP16 counter)
Cc1cc(NC(=S)NC(=O)c2ccco2)c2ccccc2n1	RORgamma inh 11µM
Cn1cccc1/C=N/NC(=O)Cc1cccc2ccccc12	RORgamma inh inconclusive, VP16 counter 14µM
CC(/C=N/NC(=O)c1nnn(-c2nonc2N)c1CN1CCCCC1)=C\c1ccccc1	GLP-1R inv ag inconclusive, VP16 counter inconclusive
CCC(=O)NC(c1ccc(OC)cc1)c1c(O)ccc2ccccc12 (centres undefined)	GLP-1R inv ag 3.5µM
CC12CC3CC(C)(C1)CC(C(=O)NNC(=O)c1ccncc1)(C3)C2	none
